Bioassay records from PubChem BioAssay.
PLAP act = activates human placental alkaline phosphatase. P05187. purified PLAP enzyme, luminescent substrate read-out; active compounds read high. activation fold at 20 µM. 96,000 compounds, 1.2% hits; in the data active means activation fold above about 2
Target sequence (P05187 whole entry, looked up): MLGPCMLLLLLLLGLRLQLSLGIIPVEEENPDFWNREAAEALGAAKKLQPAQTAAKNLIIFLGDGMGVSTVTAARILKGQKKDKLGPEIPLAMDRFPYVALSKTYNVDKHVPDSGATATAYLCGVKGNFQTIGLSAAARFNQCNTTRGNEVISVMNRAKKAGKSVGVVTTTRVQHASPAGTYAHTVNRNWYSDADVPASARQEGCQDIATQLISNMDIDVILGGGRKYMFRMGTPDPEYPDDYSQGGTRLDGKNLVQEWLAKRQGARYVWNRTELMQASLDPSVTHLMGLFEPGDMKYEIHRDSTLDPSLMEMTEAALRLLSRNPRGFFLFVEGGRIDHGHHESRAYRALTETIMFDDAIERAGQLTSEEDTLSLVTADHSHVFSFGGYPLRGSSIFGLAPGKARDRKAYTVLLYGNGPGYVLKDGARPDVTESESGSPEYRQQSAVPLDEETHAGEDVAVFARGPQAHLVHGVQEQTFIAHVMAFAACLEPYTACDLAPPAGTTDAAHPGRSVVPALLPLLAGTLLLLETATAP
TNAP act mid DEA = activates human TNAP at intermediate phosphate acceptor concentration | P05186 | AID 813 | purified TNAP, CDP-star luminescence, 100 mM DEA, 30 min; active compounds read high; scale: 0 levamisole-inhibited, 1 vehicle-only enzyme | 64,000 tested, under 10 active | activation factor at 20 µM;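 active means activation factor of at least 2 at 20 µM, relative to controls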
Ec RNAP inh = inhibitors of Escherichia coli RNA polymerase. 62,000 compounds, 0.2% hits. E. coli RNA polymerase, fluorescence transcription assay. inhibition, %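 (tested at 10 µM)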; in the data active means inhibition above about 20%;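 further: 0% = enzyme without compound and 100% = no enzyme blank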
* marks the source's active call; other numbers are inactive results; · = no result shown. The full list was thinned out, with hits kept by preference.

SMILES | PLAP act | TNAP act mid DEA | Ec RNAP inh
O=C(CSc1ccc(Cl)cc1)Nc1ccccc1N1CCN(C(=O)c2ccccc2)CC1 | 1 | · | ·
CCOC(=O)C1=C(O)/C(=C/c2cc(OC)c(OC)c(OC)c2)N=C1C | 1.3 | · | ·
Fc1ccc(C(c2nnnn2Cc2cccs2)N2CCN(C3CCCCC3)CC2)cc1 (configuration not stated) | 2.1* | 0.8 | 0
COc1ccc(CSc2nc3ccccc3[nH]2)cc1 | 0.9 | · | ·
COn1c(SCC(=O)N(C)C)nc2ccccc2c1=O | 1 | 1.1 | 2
Cc1cc(Nc2cccc(C(F)(F)F)c2)n2nc(C)nc2n1 | 0.9 | 1 | 8
Cc1c(NS(=O)(=O)c2ccccc2)cc(Cl)c(O)c1C | 1.2 | 0.8 | 26*
O=C1CC(c2ccc(F)c(Br)c2)C2=C(CCCC2=O)N1 (configuration not stated) | 1 | 0.9 | 3
Cc1oc(-c2ccccc2F)nc1CN1CCC(C(=O)NCc2ccco2)CC1 | 1.3 | 1 | -8
CCc1cc2c(=O)n(CC)c(SC(C)C(=O)Nc3c(C)n(C)n(-c4ccccc4)c3=O)nc2s1 (configuration not stated) | 1.8 | · | ·
Cc1nn(CCC(=O)NNC(=S)NCC(C)C)c(C)c1Br | 2.5* | · | ·
CC1CCN(S(=O)(=O)c2cn(CC(=O)N3CCN(C)CC3)c(=O)c3ccccc23)CC1 | 1.5 | 0.9 | 5
O=C(Nc1ccccc1)NC1(C(=O)NCCCN2CCOCC2)CCCCC1 | 1.4 | 1 | 3
O=C(N/N=C\c1ccccn1)C1COc2cc3ccccc3cc2O1 (configuration not stated) | 2* | · | ·
CCN(CC)CCNC(=O)c1c(C)oc2cc(Br)c(OC)cc12 | 1.4 | 0.9 | 2
CCCOC(=O)C1[C@H]2C(=O)N(CC3CCCO3)C[C@]23C=C[C@H]1O3 (some centres not stated) | 1.7 | 0.9 | 7
Cc1nnc(SCC(=O)Nc2nc(-c3ccccc3)cs2)n1N | 1.1 | 0.9 | 1
CCOC(=O)/C=C/C(=O)OCC(=O)Nc1ccc(Cl)cn1 | 1.2 | · | ·
N#Cc1cc2c(nc1SCc1nc3ccccc3[nH]1)CCC2 | 2.1* | 0.9 | 5
COc1cc2c(cc1OC)C(C(=O)N1CCN(c3ccccc3)CC1)C(c1cccs1)N(C)C2=O (configuration not stated) | 1.8 | · | ·
O=C(CN1CCN(Cc2ccccc2F)C1=O)NCc1cccnc1 | 1 | 0.9 | 0
CCOC(=O)C1(Cc2ccc(O)cc2)NC(c2ccco2)C2C(=O)N(c3ccccc3F)C(=O)C21 (configuration not stated) | 1.1 | 0.9 | 11
O=C1c2ccccc2C(=O)N1CCN1CCOCC1 | 0.8 | 0.9 | 0
Cc1ccc(C(C)C)c(OCC(=O)Nc2ccc3c(c2)nc(CN2CCCC2)n3C)c1 | 2* | · | ·
COC(=O)C(NC(=O)C(CC(C)C)NC(=O)C1CCC(C)CC1)C(C)C (configuration not stated) | 0.9 | · | ·
SMILES | PLAP act | TNAP act mid DEA | Ec RNAP inh
Cc1cc(C)n2nc(C(=O)Nc3nccs3)nc2n1 | 1 | · | ·
Cc1ccc(-c2nn(-c3ccccc3)c3[nH]c(=O)c(CNCCN(C)C)cc23)cc1 | 2.7* | 0.9 | 5
CCCCNC(=O)CCC(=O)Nc1ccc2nc(N3CCOCC3)cc(C)c2c1 | 1.1 | 1 | -11
Cc1cc(N)n(-c2nc(-c3cccnc3)nc3ccccc23)n1 | 1 | 0.9 | 12
CCn1c(SCC(=O)Nc2nc(-c3ccccc3)cs2)nnc1-c1ccccc1 | 2* | 1.1 | 1
c1ccc(CN2CCN(c3ncnc4nc[nH]c34)CC2)cc1 | 2.1* | 0.8 | 5
Cc1nn(-c2ccccc2)c2[nH]c(=O)c(CNCCN3CCOCC3)cc12 | 1.1 | 0.9 | 2
O=C(Nc1ccccc1)c1ccc(N2CCN(c3ccccc3)CC2)c(S(=O)(=O)N2CCOCC2)c1 | 1.6 | · | ·
Cc1cc(C(=O)NNC(=S)NCC(C)C)no1 | 1.8 | · | ·
Cc1c(-c2ccccc2)sc(N)c1C(=O)N1CCOCC1 | 1.5 | 0.9 | 7
Cc1cc(=O)[nH]c(N2CCCC2)n1 | 0.8 | 1 | 9
CC(=O)N1CCN(c2nc3cc4c(cc3nc2NS(=O)(=O)c2ccccc2)OCCO4)CC1 | 1.3 | 0.9 | -3
Cc1cc(C)c2nc(Nc3nc(C)cc(=O)[nH]3)nc(C)c2c1 | · | 1.1 | 0
COc1nc(Nc2ccc(C(C)=O)cc2)nc(OC)n1 | 0.9 | 1 | 36*
O=C(CN1CCC(NC(=O)Nc2ccccc2-c2ccccc2)CC1)NCc1ccco1 | 2.2* | 0.9 | -2
Cc1cc2ccccc2c(=O)n1CC(=O)NCC(=O)N(C)C1CCCCC1 | 0.9 | · | ·
CC(=O)c1sc(Nc2nc3ccc(F)cc3s2)nc1C | 2.3* | 1 | 6
CCOC(=O)NC1(Nc2ccc(Cl)cn2)Oc2ccccc2O1 | 0.6 | 1 | 25*
CCCCNS(=O)(=O)c1ccc2nc(SCC(=O)c3ccc(C#N)cc3)[nH]c2c1 | 2* | 0.9 | ·
O=C(O)CC(c1ccc(Cl)cc1)n1cccc1 (configuration not stated) | 1.1 | 0.8 | 7
COc1ccc(-n2c(SCC(=O)NNC(=O)c3ccccc3C)nnc2-c2ccncc2)cc1 | 2.1* | · | ·
CCC(CC)c1nc(NCCC(=O)O)c2ccccc2n1 | 1 | 1 | 6
COc1ccc(S(=O)(=O)N2CCN(CC(=O)Nc3cc(C(F)(F)F)ccc3Cl)CC2)cc1 | 0.9 | 0.9 | 11
Cn1c(Cn2cnc3ccccc32)nnc1SCC(=O)CC(=O)Nc1ccccc1 | 1.8 | 0.9 | 10
CCCN(CCC)S(=O)(=O)c1ccc(C(=O)Nc2nnc(-c3cccc(OC)c3)o2)cc1 | · | 1 | 15
SMILES | PLAP act | TNAP act mid DEA | Ec RNAP inh
O=C(NCc1ccccc1)N1CCC(c2nc3ccccc3[nH]2)CC1 | 1 | 1 | 1
COc1cc(CNC2CCCC2)cc(Cl)c1OCc1ccccc1F | 2* | · | ·
Cc1oc(-c2ccccc2F)nc1CN1CCC(C(=O)NC2CCCCCCC2)CC1 | 2* | 1.1 | 0
c1nc(N2CCCCC2)c2[nH]cnc2n1 | 1.2 | 1 | 2
CC(C)OC(=O)C1C(=O)CC(C)(O)C(C(=O)OC(C)C)C1c1cccc(O)c1 (configuration not stated) | 1.2 | 1 | 2
COC(=O)Nc1ccc(OC)c(OC)c1 | 1.2 | 0.9 | -3
COC(=O)[C@H](CCSC)NC(=O)Nc1ccc(C)cc1C | 2.7* | 0.9 | ·
Cn1c(CNc2ccccc2O)nc2ccccc21 | 2.4* | 1 | 6
CCC1CCC/C1=N\NC(=O)c1cc(C)[nH]n1 (configuration not stated) | 2.3* | · | ·
O=C(C(Cl)Cl)N1c2ccccc2OCC1c1ccccc1 (configuration not stated) | 1.1 | · | ·
O=C1CNC(=O)/C1=C/c1ccc(O)cc1 | 0.7 | · | ·
Cc1cc(C)c2c(n1)nn1c(N3CCN(c4ccccc4C)CC3)cc(C)nc21 | · | 1 | -7
CCCCC(=O)Nc1cccc(-c2nn3c(C)nnc3s2)c1 | 0.8 | 0.8 | 10
COc1ccc(OC)c(/C=N\NC(=O)CSc2nnc(CCCc3ccc(OC)c(C)c3)o2)c1 | 1.1 | · | ·
CCOc1ccccc1NC(=O)CN(c1ccc(C)cc1)S(=O)(=O)c1c(C)n[nH]c1C | 2.1* | 1 | -2
CCOC(=O)C(Sc1n[nH]c(N)n1)c1ccccc1 (configuration not stated) | 1.3 | · | ·
Cc1cc(=O)[nH]c(-n2[nH]c(C)cc2=O)n1 | 2.2* | · | ·
